Assay results taken from ChEMBL document CHEMBL1157539, “Thousands of chemical starting points for antimalarial lead identification” (Nature, 2010).
In all, about 13,000 compounds were measured (“IFI”: median about 4, highest 2% from about 17 on). Many of the other results were omitted from the sample, so the highest values are more common in it than they were.

Assay: GSK_TCMDC: Inhibition Frequency Index (IFI). The number of non-kinase HTS assays where a compound showed > 50 % inhibition, expressed as a percentage of the number of such assays in which the compound was tested
Assay type: functional

Structure (SMILES)	IFI [%]
CN1CCN(CCCN(Cc2cccc(-c3cccc(CNCc4ccc5c(c4)OCO5)c3)c2)C(=O)CCC2CCCC2)CC1	10.9
COc1cc(C(=O)Nc2ccc(-c3nc4ccccc4[nH]3)cc2)cc(OC)c1OC	1.4
COc1ccc2ccccc2c1CNCCCCCCNCc1c(OC)ccc2ccccc12	9.93
CCN(CC)CCNC(=O)c1ccc(NC(=O)c2oc3c(Cl)cccc3c2C)cc1	4.76
O=C(c1ccc([N+](=O)[O-])o1)N1CCC(Cc2ccc(C(F)(F)F)cc2)CC1	9.52
CCCc1cc(OCCCOc2ccccc2)ccc1OCCCON1C(=N)N=C(N)NC1(C)C	21.1
COc1ccc(NC(=O)Nc2ccc(C)c(-c3ccc(C(=O)Nc4ccncc4)cc3)c2)cc1	25.4
CC(C)NCc1ccc(OCc2cccc(COc3ccc(CNC(C)C)cc3I)c2)c(I)c1	17.6
CC(=O)c1ccc(NC(=O)Nc2ccc3nccc(N4CCN(C)CC4)c3c2)cc1	0
CSc1ccc2ccccc2c1CNCCCCCCNCc1c(SC)ccc2ccccc12	12.3
CN(C)CC(=O)Nc1ccc(-c2ccc3ccnc(N)c3c2)cc1	7.95
CC(CCON1C(N)=NC(N)=NC1(C)C)c1ccc(Cl)c(Cl)c1 (centres undefined)	7.09
COc1ccc(NS(=O)(=O)c2ccc(C(=O)Nc3ccc(C(F)(F)F)cc3)cc2)cc1N1CCN(CC2CC2)CC1	2.1
CC(C)(C)c1ccc(NC(=O)c2ccc(CN3CCCN(Cc4ccc(F)cc4)CC3)cc2)cc1	15.6
Fc1ccc2c(NN=Cc3ccc(Cl)cc3)ccnc2c1	0.74
O=C(Nc1ccc(Cl)cc1)NC1CCN(CCCCCNC(=O)C2CC2c2ccc(Cl)c(Cl)c2)CC1 (centres undefined)	10.2
Nc1nccc2ccc(-c3ccnc(NCc4cccnc4)n3)cc12	5.56
O=c1c2ccc(F)cc2sn1-c1ccc(Cl)cc1	23.9
Cn1cc(-c2ccnc3[nH]c(-c4cccc(CNC5CCC(O)CC5)c4)cc23)cn1 (centres undefined)	8.11
CC(C)C1=C[C@H]2C[C@]3(C4OCCO4)[C@@H]4CC[C@@H](C)[C@H]4C[C@@]2(COCc2cccc(C#N)c2)[C@]13C(=O)OC(c1ccccc1)c1ccccc1	2.33
Cc1cnc(Nc2cccc(CCN3CCOCC3)c2)nc1NC(C)C	17.2
COc1ccc(CON2C(=N)N=C(N)NC2(C)C)cc1OC	1.47
CS(=O)(=O)CCNCc1nc(-c2ccc3c(Nc4ccc(F)c(O)c4)ccnc3c2)cs1	3.73
COc1ccc(C=NN=c2cc(C)[nH]c3ccc(C)cc23)c2ccccc12	7.09
Cc1cccc2nc(-c3ccc(-c4cccc(CNCc5ccccc5)c4)s3)[nH]c12	4.81
Cc1noc(C)c1-c1cccc(CNCc2cccc(-c3cccc(-c4nc5ccccc5[nH]4)c3)c2)c1	3.92
N=C(Nc1ccccc1)Nc1cccc(Cc2ccc([N+](=O)[O-])cc2)n1	19.9
COc1cc(NCC(C)CNCc2cn(Cc3ccccc3)c3ccccc23)nc2ccccc12 (centres undefined)	7.19
CCCCNc1c(C(=O)OCC)c(C)nc2c1[nH]c1ccccc12	2.17
